Screening results (PubChem BioAssay)
Rows were chosen to be rich in hits. Some 4.2% of all compounds tested hit in one or more screens of this group.
SW480 rerep: DNA re-replication induction in SW480 cells; Potency, µM (highest dose often 46.1 µM), for the others: top-dose re-replication activation, most hits filed as activators; 1.8% of 340,000 active; SW480 DNA re-replication, Hoechst DNA content imaging, 48 h; note: % of control where 0% means no effect; nearly all actives have a fitted effect of over 55% in size
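SW480 cells exposed to compounds for 48 hr at 37 C, 5% CO2, then Hoechst-stained 40 min. Nuclear DNA content imaged by fluorescence scanning (405 nm excitation, 500-530 nm emission); re-replication scored as increased high-intensity nuclei.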
A-T KAP1 phos: potential ataxia-telangiectasia treatments restoring KAP-1 phosphorylation; F2112 A-T fibroblasts, KAP-1 phosphorylation AlphaLISA; neocarzinostatin DNA damage 30 min before lysis; Potency, µM (doses to about 57.5 µM), without a hit: at the highest dose activation, hits mostly activators; 0.19% of 320,000 active; AID 485349; note: % of control where 0% means no effect; nearly all actives have a fitted effect of over 45% in size
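hTERT-immortalized A-T patient fibroblasts (F2112), 500 cells/well in OPTI-MEM, 1% FBS, got compounds for 60 min, then NCS for 30 min at 37C. Lysates were then assayed for phospho-KAP-1 by AlphaLISA (anti-pKAP1 donor, anti-KAP1 acceptor beads), 6 hr at 25C.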
Integrin act MD: integrin-mediated muscular dystrophy alleviation activation | alpha7betagal myoblasts, beta-gal FDG fluorescence, 48 h | Potency, µM (series often up to 38.3 µM), for the others: top-dose activation, most hits filed as activators | 0.064% of 350,000 active;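 note: 100% = response of the positive control SU9516; nearly all actives have a fitted effect of over 60% in size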
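alpha7betagal+/- myoblasts (passage 13, 250/well) treated 48 h at 37C with compounds at 1:260 dilution of DMSO stock. Lysed, then beta-galactosidase activity read as FDG fluorescence (ex 480/em 540) after 30 min, with pre-read for autofluorescence.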
Mito fusion act: blocks mitochondrial division or promotes mitochondrial fusion; S. cerevisiae fusion-defective mutant growth rescue, CellTiterGlo 48 h; Potency, µM (top dose mostly 46.1 µM), for the others: at the top dose growth rescue (activation), actives largely listed as activators; 0.23% of 320,000 active; AID 485298; note: % of control where 0% means no effect; nearly all actives have a fitted effect of over 45% in size
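Growth-rescue viability read-out: after 48 h at the non-permissive 37C in glycerol/ethanol YPEG, yeast mitochondrial fusion mutants are measured by CellTiterGlo luminescence; compounds (23 nl pinned per well) restoring growth score as division inhibitors or fusion activators.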
MCF10A rereplic: DNA re-replication induction in MCF 10a cells; MCF 10A DNA re-replication, Hoechst nuclear intensity, 48 h; Potency, µM (highest dose often 46.1 µM), for the others: at the highest dose activity, positive = re-replication, usual class: activators; 2.9% of 350,000 active; AID 624296; note: % of control where 0% means no effect; nearly all actives have a fitted effect of over 50% in size
The depositor's hits bear a star; ? = inconclusive; / = no result given; ! = not active in a repeat. Calls come from the whole dose curve; as a rule, active = well fitted activation curve with a large enough effect; inconclusive = small, poorly fitted or top-dose-only effect; inactive = no such curve, though single readings can be large or run the other way. Potency is the fitted concentration of half-maximal effect.

SMILES	SW480 rerep	A-T KAP1 phos	Integrin act MD	Mito fusion act	MCF10A rereplic
CN(c1ccccc1)S(=O)(=O)c1ccc(C(=O)Nc2nnc(C3=COCCO3)o2)cc1	5%	0%	-6%	6%	8%
CCc1ccc2c(c1)C1(NN=C(c3ccc(C)cc3)S1)C(=O)N2 (stereo not drawn)	?	-4%	-11%	-3%	6.5µM*
CCOC(=O)c1c(C)[nH]c(C(=O)OCC(=O)NC(C)(C)C)c1C	-3%	1%	7%	2%	?
C(=C\c1ccccc1)/CSc1nnc(-c2ccccc2)n1Cc1ccco1	23µM*	-3%	-20%	0%	5.2µM*
C/C(=N\NC(=O)c1nnn(-c2nonc2N)c1-c1ccccc1)c1ccccc1O	0.82µM*	-4%	-12%	-3%	15µM*
O=C(COC(=O)CCC(=O)c1cccs1)NC1CC1	-7%	3%	6%	-5%	6%
Cc1cc(C)c2nc(N3CCCC(C(=O)N4CCN(c5ncccn5)CC4)C3)sc2c1 (stereo not drawn)	14%	/	21%	-1%	15µM*
CC(C)(C)c1ccc2c(c1)OC(C(=O)N/N=C\c1ccc(-c3cccc(C(=O)O)c3)o1)CO2 (stereo not drawn)	-6%	19%	-4%	2%	11%
O=C1c2ccc3c4c(ccc(c24)C(=O)N1c1cccc(O)c1)CC3	10%	1%	22%	-9%	2%
CCN1CCN(C(=O)/C(=C/c2ccco2)NC(=O)c2ccccc2)CC1	-7%	-5%	4%	-15%	0%
CCCCCCCCCCCCN1[C@@H](CC(=O)O)c2cc(C(F)(F)F)ccc2S1(=O)=O	23%	/	1%	/	16µM*
CCCCN(C(=O)COC(=O)C1(c2ccccc2)CC1)c1c(N)n(CCC)c(=O)[nH]c1=O	/	/	-12%	/	/
COc1ccc(-c2cc(C(=O)N(C)Cc3cccc(OC)c3OC)c3ccccc3n2)cc1OC	-1%	1%	-42%	-16%	-6%
CCCCC(O)(CCCC)C(=O)NN(C(=O)OCC)c1ccccc1	-6%	14%	-14%	1%	11%
Cc1ccc(NC(=O)c2cc3ccccc3cc2O)cc1	13%	11%	0%	-12%	?
Cc1ccc(NS(=O)(=O)c2ccccc2)c(NS(=O)(=O)c2ccccc2)c1	-5%	/	28%	/	27%
COc1ccc(-c2cccc(-c3nc4ccc(Cl)cn4c3NC3CCCCC3)c2)cc1	?	2%	19%	/	15µM*
COc1ccc(/C=C/c2nc3ccccc3n2Cc2ccccc2OC)cc1	?	10%	-52%	?	16µM*
O=C(CN1CCCC1)Nc1ccc([N+](=O)[O-])cc1	-4%	4%	0%	-2%	-2%
CCCC[C@@]1(C2CCCC2)Cc2cc(OCC(=O)O)c(Cl)c(Cl)c2C1=O	-2%	9%	/	21µM*!	-16%
O=[N+]([O-])c1cccc(S(=O)(=O)Nc2nc3ccccc3nc2Nc2cccc(S(=O)(=O)N3CCCCC3)c2)c1	9%	2%	8%	-11%	8%
Nc1c(Cl)ncnc1N1CCOCC1	2%	-1%	13%	0%	0%
O=C1OCCN1C(=O)[C@H]1[C@H](c2ccc(F)cc2)C(c2ccc(F)cc2)=NN1c1ccccc1	18µM*	21%	37%	-23%	5.8µM*
Cc1ccc(CC(=O)NCc2ccc(F)cc2)cc1	18µM*	3%	-21%	1%	?
Cc1ccccc1OCC(=O)Nc1ccc(N2CCN(C)CC2)c(Cl)c1	?	-5%	-60%	5%	15µM*
SMILES	SW480 rerep	A-T KAP1 phos	Integrin act MD	Mito fusion act	MCF10A rereplic
CCN(CC)S(=O)(=O)c1cc(NC(=O)CO/N=C(\N)c2ccccc2Cl)ccc1C	-18%	-6%	9%	4%	-2%
Cc1nnc(C)n1/N=C/c1c(O)ccc2ccccc12	-2%	-20%	0%	-1%	-1%
CCOC(=O)C1(Cc2ccc(OC)cc2)CCN(C(=O)c2ccoc2C)CC1	-37%	-3%	17%	-4%	?
CC(=O)Nc1ccc(S(=O)(=O)c2ccnc3cc(Cl)ccc23)cc1	/	/	-48%	/	/
COCc1c(C(=O)Nc2nnc(C3CC3)s2)oc2ccccc12	/	/	-5%	/	/
NC(=S)N/N=C/c1ccccc1O	-9%	-3%	?	3%	-3%
O=C(Cn1c(NCCCO)nc2ccccc21)c1ccco1	?	6%	17%	0%	18µM*
CCCCCCCCNC(C)C(O)c1ccc(SC(C)C)cc1 (stereo not drawn)	?	6%	/	-33%	24µM*!
NC(=O)C1CCN(c2nc(C3CC3)nc3c2nnn3Cc2ccccc2Cl)CC1	-2%	-2%	-41%	9%	21µM*
CCOC(=O)c1ccc(NC2=CC(=O)C(=O)c3ccccc32)cc1	?	13%	-24%	4%	13µM*
O=C1Nc2ccc(Br)cc2/C1=C/C(=O)c1ccc2c(c1)OCO2	?	-26%	-63%	-15%	3.7µM*
O=C(NCc1cccnc1)C1CC2c3ccccc3C1c1ccccc12 (stereo not drawn)	0%	-7%	20%	1%	6%
Cn1cc([N+](=O)[O-])c(C(=O)Nc2ccc(-c3nc4ccccc4o3)cc2)n1	?	13%	-47%	3%	3.7µM*
COc1ccc2nc(C)cc(NCc3ccc(F)cc3)c2c1	?	-5%	-61%	-2%	18µM*
O=C(Nc1ccnn1C1CCN(C(=O)c2cccnc2)CC1)c1cccc(F)c1	/	/	-8%	/	/
CC12CCC(C[N+](C)(CCC[N+](C)(C)C)C1)C2(C)C (stereo not drawn)	1%	/	/	/	-9%
CC(C)[C@H](NC(=O)c1c(F)cccc1F)C(=O)OCC(=O)NC(=O)NC1CCCC1	10%	15%	6%	0%	-3%
CC/C(=C/c1ccccc1)c1cccc2[nH]c3c(OC)cccc3c12	11%	?	-19%	-13%	21µM*
O=C(Cc1cccs1)Nc1ccc(Cl)c(S(=O)(=O)N2CCOCC2)c1	5.8µM*	0%	14%	1%	-15%
Cn1c(/C=C/c2cccc(Br)c2)nc2ccccc2c1=O	18µM*	10%	-35%	2%	23µM*
Oc1ccc(/C=C/c2ccc3ccccc3n2)cc1	18µM*	-10%	-24%	-1%	?
CC(=O)c1sc(N/N=C\c2cccc(Br)c2)nc1C	11%	-1%	-4%	?	13µM*
